Source: PubChem BioAssay
T cruzi growth – inhibitors of T. cruzi proliferation; inhibition, % at 8.34 µM; 77,000 compounds, 5.9% hits; AID 624255; T. cruzi beta-gal in NIH3T3, GalScreen luminescence, 90 h;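 active = mean inhibition above about 93%, with at least 55% of replicates each passing it, limit read from the data, passing the limit was not always enough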
C diff growth – C. difficile growth inhibition. 86,000 compounds, 0.25% hits. growth activity, negative = inhibition, % at 16 µg/mL (by protocol). Clostridium difficile clinical isolate growth, OD600, 24 h; hits give low values. AID 1259249;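 active = mean growth activity at or below -80% and every replicate also at or below -80%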;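 note: 0% = DMSO wells and -100% = levofloxacin 16 µg/mL wells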
Pf Dd2 growth – P. falciparum Dd2 growth inhibition; SYBR Green, 72 h; hits give low values; 94,000 compounds, 2.3% hits; AID 1159554; activity change, % at 10 µM; in the data active = activity change below about -80%
An asterisk follows results filed as active; nt = not tested or not shown; ! = a repeat was not active. Compounds with a hit are over-represented: about 6.8% of the library has one in this group of screens.

SMILES	T cruzi growth	C diff growth	Pf Dd2 growth
COc1ccc(C#Cc2cnc3c(c2)C(=O)N([C@@H](C)CO)C[C@@H](C)[C@@H](CN(C)C)O3)cc1	74	-7	-58
C[C@@H]1CN([C@H](C)CO)S(=O)(=O)c2ccc(-c3ccccc3)cc2O[C@H]1CN(C)Cc1ccncc1	-22	nt	-35
CCCC#Cc1cnc2c(c1)C(=O)N([C@@H](C)CO)C[C@@H](C)[C@H](CN(C)C(=O)Nc1cc(F)ccc1F)O2	nt	-9	-83*
O=C(C[C@H]1CC[C@@H](NC(=O)Nc2cccc(F)c2)[C@H](CO)O1)NCC1CCCCC1	nt	1	-1
C[C@H](CO)N1C[C@H](C)[C@@H](CN(C)C(=O)CCCN(C)C)OCCCC[C@H](C)Oc2ccc(NC(=O)Nc3cccc4ccccc34)cc2C1=O	57	0	5
Cc1cccc(-c2ccc([C@@H]3[C@@H]4CN(C(=O)CN(C)C)C[C@H]3N4)cc2)c1	nt	29	-85*
CCCNC(=O)N1C[C@@H](O)COC[C@H]2O[C@@H](CC(=O)NCc3ccc(Cl)c(Cl)c3)CC[C@@H]21	-9	11	3
Cc1ccccc1-c1ccc([C@@H]2[C@H](CO)N3CCCCN(C(=O)Nc4ccccc4)C[C@@H]23)cc1	-7	42	-62
COc1ccccc1C#Cc1ccc2c(c1)[C@H]1[C@H](CCN1C(=O)c1ccncc1)[C@H](CO)N2	66	-100*	-52
COc1ccc(NC(=O)N(C)C[C@@H]2Oc3ccc(NC(=O)Cc4cn(C)c5ccccc45)cc3CC(=O)N([C@H](C)CO)C[C@@H]2C)cc1	40	-4	-16
C[C@@H]1CN([C@H](C)CO)C(=O)c2cccc(NC(=O)CCCCCC(=O)Nc3ccccc3N)c2O[C@@H]1CN(C)S(=O)(=O)c1cccs1	nt	5	-84*
CCCN(C)C[C@H]1Oc2cc(C#Cc3ccncc3)ccc2S(=O)(=O)N([C@H](C)CO)C[C@H]1C	nt	2	-71
C[C@H](CO)N1C[C@H](C)[C@H](CN(C)Cc2ccc(C(=O)Nc3ccccc3N)cc2)Oc2ccc(NC(=O)Cc3ccccc3)cc2CC1=O	nt	15	-87*
C[C@@H]1CN([C@@H](C)CO)C(=O)c2cc(NC(=O)CCN3CCOCC3)ccc2O[C@H]1CN(C)CC1CCCCC1	8	2	12
CO[C@@H]1CN(C)C(=O)c2ccc(NS(=O)(=O)c3ccc(-c4ccccc4)cc3)cc2OC[C@H](C)NC[C@H]1C	nt	nt	22
C[C@H]1CN([C@@H](C)CO)C(=O)c2cccc(NC(=O)c3nc4ccccc4s3)c2O[C@H]1CN(C)C(=O)Nc1ccc(C(F)(F)F)cc1	74	3	-73
C[C@H](CO)N1C[C@H](C)[C@H](CN(C)C)Oc2ncc(-c3cccc(C(F)(F)F)c3)cc2C1=O	76	-3	-3
CO[C@@H]1CN(C)C(=O)c2cc(NS(=O)(=O)c3cccc(F)c3)ccc2OC[C@@H](C)NC[C@H]1C	-354	nt	8
OC[C@@H]1[C@H](c2ccc(-c3ccc(F)cc3)cc2)[C@@H](CNC2CCCC2)N1CCC(F)(F)F	nt	44	-97*
CCCNC(=O)Nc1ccc2c(c1)C(=O)N(C)[C@H]1CC[C@@H](CC(=O)O)O[C@H]1CO2	-21	-3	-5
C[C@@H]1CN([C@H](C)CO)C(=O)c2cccc(NC(=O)Nc3cccc4ccccc34)c2O[C@H]1CN(C)C(=O)Nc1ccc2c(c1)OCO2	66	-6	-19
Cc1ccc(-c2ccc([C@H]3[C@@H](CO)N4C(=O)CN(C(=O)Nc5cccc(F)c5)C[C@H]34)cc2)cc1	nt	14	-84*
CNC[C@@H]1OCCCC[C@H](C)Oc2ccc(NC(=O)Nc3c(C)noc3C)cc2C(=O)N([C@@H](C)CO)C[C@@H]1C	64	-5	14
CO[C@@H]1CN(C)C(=O)c2cc(NC(=O)Nc3ccc(Cl)c(Cl)c3)ccc2OC[C@H](C)NC[C@H]1C	-61	-98*	-77
Cc1ccc(-c2cnc3c(c2)C(=O)N([C@@H](C)CO)C[C@@H](C)[C@@H](CN(C)Cc2ccccc2C(=O)O)O3)cc1	-7	-3	9
